# Cdc42 wt GTP: human Cdc42 wildtype GTP binding change, either direction; 190,000 tested, 0.2% active; GST-Cdc42 beads, Bodipy-GTP binding, flow cytometry; actives lie on both sides; P60953; percent activity (GTP binding), % at 10 µM;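 active means percent activity GTP binding at least 20 points away from the 100% baseline, either down as inhibitor or up as activator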;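 further: median bead fluorescence of bound Bodipy-FL-GTP at 100 nM; 0% = excess unlabeled GTP control and 100% = no compound control; below 100% means less GTP binding so inhibitor and above means activator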
# Target sequence (P60953 whole entry, looked up): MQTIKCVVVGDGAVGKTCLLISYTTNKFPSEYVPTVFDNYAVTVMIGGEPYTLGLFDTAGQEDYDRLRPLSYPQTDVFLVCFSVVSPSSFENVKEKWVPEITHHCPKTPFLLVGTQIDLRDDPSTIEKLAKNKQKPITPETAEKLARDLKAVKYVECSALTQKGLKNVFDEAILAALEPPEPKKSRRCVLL
# Rac1 wt GTP bind: human Rac1 wildtype GTP binding, inhibitors and activators. GST-Rac1 beads, fluorescent GTP binding, flow cytometry; actives lie on both sides; 0 = cold GTP competed, 100 = untreated. GTP binding activity (% of control), % at 10 µM. 190,000 tested, 0.27% active;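 active means GTP binding activity at least 20 points away from the 100% control level, either lower or higher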
# HRas wt GTP: human HRas wildtype GTP binding, change in either direction; GST-Ras wt beads, Bodipy-FL-GTP binding, flow cytometry; actives lie on both sides; GTP binding activity, % at 10 µM; AID 759; P01112; 190,000 tested, 0.14% active;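 active means GTP binding activity at least 20% away from the 100% baseline, either lowered as inhibitor or raised as activator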;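 further: 0% = unlabeled GTP competition control and 100% = no-compound control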
# Target sequence (P01112 whole entry, looked up): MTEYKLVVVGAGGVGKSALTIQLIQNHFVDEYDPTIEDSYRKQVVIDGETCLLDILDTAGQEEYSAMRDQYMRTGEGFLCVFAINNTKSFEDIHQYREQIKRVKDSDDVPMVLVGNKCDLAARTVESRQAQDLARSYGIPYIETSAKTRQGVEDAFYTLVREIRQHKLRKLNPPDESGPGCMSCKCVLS
# Rab7 wt modul: alters GTP binding to wildtype dog Rab7; GTP binding activity (percent of control), % at 10 µM; AID 758; 190,000 tested, 0.055% active; GST-Rab7 beads, fluorescent GTP binding, flow cytometry; actives lie on both sides; untreated = 100%, excess cold GTP = 0%;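 active means fluorescent GTP binding to Rab7 beads changed by at least 20 points from the 100% baseline, either direction, mostly lower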;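 further: median green fluorescence of bound Bodipy-FL-GTP per Rab7 bead population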
# Rac1 mut GTP: human Rac1 activated mutant GTP binding change. P63000. 190,000 tested, 0.11% active. percent activity (GTP binding), % at 10 µM. GST-Rac1 activated beads, fluorescent GTP binding, flow cytometry; actives lie on both sides; 100% means binding = to untreated wells. AID 764;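 active means GTP binding at least 20 percentage points away from the 100% baseline, in either direction, so actives lie on both sides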
# Rab2A wt mod: changes GTP binding to wildtype dog Rab2A, up or down | P61105 | GST-Rab2 wt beads, Bodipy-GTP binding, flow cytometry | GTP binding activity, % at 10 µM | 190,000 tested, 0.19% active;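 active means GTP binding activity at least 20 points away from 100%, either lowered or raised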;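 further: 0% = beads with excess unlabeled GTP and 100% = no-compound control corrected for plate trend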
# Active calls of the source: *; ? = inconclusive; [ ] = dose if it differs, or a comment. The list is not random: actives were taken first. Their share in the collection is about 0.4%.
SMILES,Cdc42 wt GTP,Rac1 wt GTP bind,HRas wt GTP,Rab7 wt modul,Rac1 mut GTP,Rab2A wt mod
CC(=O)Nc1ccnc(-c2cccnc2)n1,93,96,96,99,95,95
COc1cccc(N(CC(=O)N/N=C(\C)c2cccs2)S(C)(=O)=O)c1,102,103,103,98,103,100
COc1ccc(-n2cc(-c3ccccc3)c3c(N4CCOCC4)ncnc32)cc1,97,99,97,94,98,96
Cc1nc(Nc2ccc(C(=O)O)cc2)nc(Nc2ccc(C(=O)O)cc2)c1[N+](=O)[O-],55*,62*,60*,84,77*,55*
Cc1ccc(C)c(N2CCN(C(=O)c3ccc(CS(=O)(=O)c4ccccc4C)o3)CC2)c1,89,87,89,93,83,87
O=C(Nc1cccc(-c2nnc(-c3ccco3)o2)c1)c1ccccc1,83,76*,84,89,90,85
CC(=O)Nc1ccc(Nc2ccc3c4c(cc(=O)n3C)-c3ccccc3C(=O)c24)cc1,88,77*,86,93,87,85
O=C(Nc1cnn(C23CC4CC(CC(C4)C2)C3)c1)c1cnn2cccnc12,129*[activator],138*[activator],123*[activator],117,117,121*[activator]
COc1cc(/C=C2/C(C)=C(C#N)c3nc(N)c(C#N)c(C)c32)ccc1OCC(=O)O,80,87,85,87,80,81
COc1cc2c(C)nc3c(c(C)nn3-c3ccccc3)c2cc1OC,83,72*,85,95,89,83
C(#Cc1ccccc1)C[N+]1(CC#Cc2ccccc2)CCCC1,103,103,103,104,98,102
N=c1c(C(=O)NCc2ccco2)cc2c(=O)n3ccccc3nc2n1CCc1ccccc1,80,72*,77*,91,87,75*
Cc1ccc(C(=O)NCC(=O)OCC(=O)Nc2ccccc2C#N)s1,96,99,96,104,94,96
O=c1[nH]cc([N+](=O)[O-])cc1Br,95,97,97,97,95,95
Cc1sc2nc3ccc(NCc4ccco4)nn3c(=O)c2c1C,28*,22*,34*,18*,30*,27*
O=C(CCNS(=O)(=O)c1cccc2nsnc12)N1CCN(c2ccccn2)CC1,122*[activator],138*[activator],107,104,109,110
O=S(=O)(Nc1ncn[nH]1)c1ccc2ccccc2c1,121*[activator],126*[activator],113,112,113,110
COc1cccc(OC)c1-c1nn2c(-c3cc(-c4ccccc4)n[nH]3)nnc2s1,179*[activator],206*[activator],162*[activator],?,?,167*[activator]
CS(=O)(=O)N(CC(=O)NC1CC2CCC1C2)c1ccc(Oc2ccccc2)cc1 (stereo unspecified),92,95,96,102,94,97
Cc1ccc(C)c(N2CCN(C(=O)CN(C)S(=O)(=O)c3ccc4c(c3)CCC(=O)N4)CC2)c1,76*,79*,82,84,80,77*
CS(=O)(=O)N1CCN(C(=O)C2c3ccccc3Oc3ccccc32)CC1,116,121*[activator],111,103,102,112
COc1cc2[nH]c(=S)nc(NCCc3ccc(S(N)(=O)=O)cc3)c2cc1OC,32*,40*,35*,81,61*,37*
COc1cc(/C=C2/SC(N)=NC2=O)ccc1Oc1ccc([N+](=O)[O-])cc1[N+](=O)[O-],91,94,94,96,91,91
CCN1/C(=C\C=C2\C(=O)N(C)C(=S)N2C)Sc2ccccc21,97,88,83,93,88,94
CCn1c2ccccc2c2nc3cc(C(=O)O)ccc3nc21,83,77*,85,98,87,84
SMILES,Cdc42 wt GTP,Rac1 wt GTP bind,HRas wt GTP,Rab7 wt modul,Rac1 mut GTP,Rab2A wt mod
OC(c1ccc(OCc2ccccc2)cc1)c1nnc(-c2ccccc2)o1 (stereo unspecified),75*,74*,82,92,78*,81
Cc1ccc(S(=O)(=O)N(C)C)cc1NC(=O)COC(=O)c1ccc(Cl)cc1,113,144*[activator],105,109,109,108
C=CCSc1nc(N)c(C#N)c(-c2ccc(C)cc2)c1C#N,78*,78*,85,94,86,87
O=C(COc1ccccc1-c1ccccc1)N/N=C/c1ccncc1,60*,55*,59*,58*,55*,61*
N#Cc1c(=O)c2nc(NCc3ccccc3)ncc2n2ccccc12,84,79*,83,85,90,80
CCC(C)(C)NC(=O)c1ccc2c(c1)N(CC(=O)OC)C(=O)C(C)(C)O2,107,120*[activator],103,100,101,103
COc1ccc(C(C#N)C2(C)OCCO2)cc1OC (stereo unspecified),102,107,102,101,100,101
COc1cc(SC#N)ccc1N=Cc1c(C)[nH]n(-c2ccc(Cl)cc2)c1=O,95,93,94,97,96,90
COc1cc(C(=O)c2c(C)c(CCC#N)n3ccccc23)cc(OC)c1OC,97,96,99,103,96,97
Cc1ccc(/C(N)=N/OC(=O)CCC2CCCCC2)cc1,102,133*[activator],109,96,107,114
COc1ccc(C2Nc3ccccc3C(=O)N2NS(=O)(=O)c2ccccc2)cc1 (stereo unspecified),97,99,97,98,96,94
COc1ccc(CCNC(=O)c2ccc(CNc3nc(=S)[nH]c4ccccc34)cc2)cc1OC,102,96,98,105,96,101
Cc1cc(NS(=O)(=O)c2ccc(Nc3nc(-c4ccc(C)c(C)c4)cs3)cc2)no1,99,100,100,100,96,98
O=C(CCc1nc2ccccc2c(=O)[nH]1)OCC(=O)N1CCc2ccccc21,97,101,98,106,95,98
COc1cccc(C2CC(c3ccccc3)Nc3ncnn32)c1 (stereo unspecified),113,123*[activator],103,98,102,106
Cc1ccc(S(=O)(=O)ON=C2CCN(S(=O)(=O)c3ccccc3)CC2)cc1,95,97,97,99,97,97
O=S(=O)(NCc1ccc2c(c1)OCO2)c1cccc(S(=O)(=O)N2CCOCC2)c1,105,108,97,93,97,98
O=C(O)c1cc([N+](=O)[O-])ccc1NCc1ccccc1,172*[activator],204*[activator],150*[activator],137*[activator],146*[activator],153*[activator]
Cc1cccc(/C=N/N(CCO)C2=NS(=O)(=O)c3ccccc32)c1,82,68*,80,92,84,81
